According to publication PMC4336329 (PLoS ONE, 2015):
Screen size: about 310,000 compounds; about 14,000 (4.5%) showed an effect of 50% or more. Effects have a minus sign here. The entries come from a sample that favours strong results as a whole.

biological target: human ether-à-go-go-related gene (hERG) potassium channel (human, UniProt Q12809); assay: primary screen, population patch clamp on CHO cells stably expressing hERG; higher = less effect of the substance
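Also: peak tail current of the secondary pulse compared with the same well before compound.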

human ether-à-go-go-related gene (hERG) potassium channel, sequence (Q12809 whole entry, looked up): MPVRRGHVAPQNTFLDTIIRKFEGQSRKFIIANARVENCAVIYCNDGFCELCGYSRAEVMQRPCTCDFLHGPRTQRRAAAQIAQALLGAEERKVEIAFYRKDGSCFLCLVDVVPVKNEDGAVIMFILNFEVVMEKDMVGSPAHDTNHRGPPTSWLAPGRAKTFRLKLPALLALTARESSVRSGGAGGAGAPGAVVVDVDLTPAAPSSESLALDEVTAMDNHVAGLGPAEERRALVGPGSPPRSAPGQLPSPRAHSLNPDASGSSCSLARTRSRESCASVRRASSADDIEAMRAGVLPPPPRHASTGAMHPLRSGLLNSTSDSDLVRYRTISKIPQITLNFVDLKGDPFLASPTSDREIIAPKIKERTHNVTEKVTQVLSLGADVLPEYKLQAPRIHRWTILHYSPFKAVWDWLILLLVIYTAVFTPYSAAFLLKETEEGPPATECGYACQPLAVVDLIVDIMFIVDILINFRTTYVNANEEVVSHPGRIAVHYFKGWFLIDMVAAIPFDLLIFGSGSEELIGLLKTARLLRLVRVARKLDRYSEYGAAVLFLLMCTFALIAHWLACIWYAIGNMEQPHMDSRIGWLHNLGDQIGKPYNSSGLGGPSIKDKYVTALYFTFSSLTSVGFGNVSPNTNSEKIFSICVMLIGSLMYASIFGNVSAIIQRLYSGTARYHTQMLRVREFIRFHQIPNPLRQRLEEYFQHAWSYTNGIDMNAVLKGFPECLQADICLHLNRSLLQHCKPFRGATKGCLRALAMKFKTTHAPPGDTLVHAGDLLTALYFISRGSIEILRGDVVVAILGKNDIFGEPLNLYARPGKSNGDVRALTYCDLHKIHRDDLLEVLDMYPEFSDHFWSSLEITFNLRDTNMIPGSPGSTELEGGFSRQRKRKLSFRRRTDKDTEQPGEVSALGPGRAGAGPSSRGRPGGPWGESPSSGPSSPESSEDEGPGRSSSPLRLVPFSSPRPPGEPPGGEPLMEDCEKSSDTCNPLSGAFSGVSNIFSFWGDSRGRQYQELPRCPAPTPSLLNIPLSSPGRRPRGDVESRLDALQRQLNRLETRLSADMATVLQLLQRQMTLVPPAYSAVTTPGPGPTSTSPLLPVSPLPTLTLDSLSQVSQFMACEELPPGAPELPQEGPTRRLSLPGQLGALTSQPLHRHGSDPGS

| Compound | hERG current change (%, negative = inhibition) at 10uM [%] |
| --- | --- |
| COc1ccc(-c2nc(CN3CCC(C(=O)NC4CCCC4)CC3)c(C)o2)cc1OC | -36.4 |
| CNC(=O)c1ccsc1NC(=O)C1CCN(S(=O)(=O)c2ccc(Cl)s2)CC1 | -54.9 |
| FC(F)(F)c1cccc(Nc2nc(N3CCCC3)nc(N3CCCC3)n2)c1 | 23.7 |
| CCCCCn1c(CN2CCN(C(=O)c3ccco3)CC2)nc2c1c(=O)n(C)c(=O)n2C | -60.5 |
| COCCCn1c(SCC(=O)Nc2cccc(C(=O)OC)c2)nnc1-c1ccncc1 | -15.8 |
| COc1ccc(NC(=O)C2CCCN(S(=O)(=O)c3ccc4c(c3)CC(C)N4C(C)=O)C2)cc1 (centres unmarked) | 24.3 |
| O=C1CCC(C(=O)N2CCC(O)CC2)CN1CCc1ccc(Cl)cc1 (centres unmarked) | 1.38 |
| OCCC1CN(Cc2ccc(F)cc2)CCN1CCc1ccccc1 (centres unmarked) | -74.2 |
| Cc1ccn2cc(-c3cccc(NC(=O)c4ccccc4)c3)nc2c1 | -19.6 |
| CCOc1ccc(N(C)S(=O)(=O)c2ccc(C)c(C(=O)NCc3ccccc3OC)c2)cc1 | -6.23 |
| CCN(CC(=O)NCc1cccs1)C(=O)/C=C/c1ccc(C)cc1 | -29.4 |
| COc1ccccc1CN1CC(C(=O)NCCCc2ccc(F)cc2)CCC1=O (centres unmarked) | -41 |
| CC(C)(C)OC(=O)c1c(N)n(Cc2ccco2)c2nc3ccccc3nc12 | -5.55 |
| Cc1ccc2c(c1)C1CN(C)CCC1N2C(=S)Nc1ccc(Cl)cc1Cl (centres unmarked) | -34.2 |
| CC(C)CCN1CCN(Cc2ccc(Oc3ncccn3)cc2)CC1CCO (centres unmarked) | -9.21 |
| C/C(=N\NC(=O)Cc1ccccc1)c1cccs1 | -4.86 |
| CC1CCN(c2cc(N3CCC(C)CC3)c([N+](=O)[O-])cc2/C=C(\C#N)c2nn(-c3ccccc3)c(N)c2C#N)CC1 | -10.2 |
| Cc1nn(C(C)(C)C)c(C)c1/C=N/OC(=O)Nc1ccc(Cl)c(Cl)c1 | 1.85 |
| Br.C1=C(c2ccco2)N2CCN=C2S1 | 1.91 |
| COc1cccc(NC(=O)Cn2c(=O)n(CCC(=O)NC3CCN(Cc4ccccc4)CC3)c(=O)c3ccccc32)c1 | -57.6 |
| O=C(O)C1CCCCC1C(=O)N1CCN(S(=O)(=O)c2ccc(F)cc2)CC1 (centres unmarked) | 8.47 |
| O=C(O)/C(=C\c1ccc(-c2ccccc2[N+](=O)[O-])o1)c1ccccc1 | 23.6 |
| Cc1ccccc1NC(=O)CSc1nc(N)c(C#N)cc1C#N | 0.675 |

| Compound | hERG current change (%, negative = inhibition) at 10uM [%] |
| --- | --- |
| CC1CC1C(=O)OCC(=O)Nc1cccc(S(=O)(=O)NC2=NCCCCC2)c1 (centres unmarked) | -7.64 |
| CC(/C=N\NC(=O)CN1CCN(S(=O)(=O)c2ccc(C)cc2)CC1)=C\c1ccccc1 | -68.1 |
| C/C(N)=C(/C#N)C(=O)COC(=O)CCS(=O)(=O)c1ccccc1 | 12.1 |
| COc1ccc(NC(=S)N(Cc2cccnc2)Cc2ccco2)cc1 | -24.5 |
| CCC(C(=O)NCc1cccs1)n1nc(C)n2c(cc3occc32)c1=O (centres unmarked) | 0.0905 |
| CCOc1ccc(NC(=O)CN(C)C(=O)c2cc(-c3ccncc3)nc3ccccc23)cc1OCC | -58.6 |
| O=C(CN1CCN(S(=O)(=O)c2ccc(Br)cc2)CC1)Nc1ccc(F)cc1F | -73.5 |
| CCN1CCN(C(=O)CCN2C(=O)c3ccccc3C2=O)CC1 | -1.77 |
| COc1ccc(CN2C(=O)c3cccnc3C2=O)cc1S(=O)(=O)N1CCOc2ccc(C)cc21 | -11.6 |
| COc1cc(NS(=O)(=O)c2ccc(N)cc2)nc(OC)n1 | 9.57 |
| Cc1cc2c(c(=O)n1Cc1ccccn1)C(c1ccc3c(c1)OCO3)C(C#N)=C(N)O2 (centres unmarked) | -0.622 |
| O=C(OCc1ccc([N+](=O)[O-])cc1)C1CC(=O)N(CCc2ccccc2)C1 (centres unmarked) | -69.4 |
| COc1ccc(-c2nc3n(n2)C(c2cccnc2)C(C(N)=O)=C(C)N3)cc1 (centres unmarked) | -17.3 |
| COc1ccc(C2/C(=C(/O)c3ccc(Br)cc3)C(=O)C(=O)N2C)cc1 (centres unmarked) | -12.7 |
| O=C(Nc1nc2ccccc2s1)C1CCN(S(=O)(=O)c2cc([N+](=O)[O-])ccc2Cl)CC1 | 10.4 |
| CCN(CC)C(=O)Oc1cc2c(-c3cc4cccc(OC)c4o3)cc(=O)oc2cc1C | 9.85 |
| Cc1ccc(C(C)NC(=O)C23CC4CC(CC(C4)C2)C3)cc1 (centres unmarked) | 11.4 |
| COC(=O)c1cc2oc(C)cc2n1CC(=O)N(C)c1ccccc1 | 5.36 |
| Cc1ccc(C)c(-n2cc(CNC(C)Cn3cncn3)c(-c3ccccc3)n2)c1 (centres unmarked) | -45.6 |
| CCN1CCN(CCC(=O)Nc2ccc(Br)c(C)c2)CC1.Cl | -30.8 |
| C#Cc1cccc(C(=O)N2CCCC(C(=O)c3ccc(OC)cc3C)C2)c1 (centres unmarked) | -6.8 |
| Cc1cc(OCCN2CCOCC2)ccc1[N+](=O)[O-].O=C(O)C(=O)O | 5.11 |
| COc1ccc(C(=O)N/C(=C/c2ccco2)C(=O)NCc2ccco2)cc1 | -30.1 |

| Compound | hERG current change (%, negative = inhibition) at 10uM [%] |
| --- | --- |
| O=C(c1cc(COc2ccc(F)cc2Cl)on1)N1CCSCC1 | -4.58 |
| O=C(O)c1cn(-c2ccccc2)nc1-c1ccc(F)cc1 | 23.6 |
| COc1ccc(-c2cc(CCCC(=O)NCCc3ccc(OC)cc3OC)no2)cc1 | 5.37 |
| CSc1ccc(CNC(=O)C(C)n2nc(C)c3c(C)n(-c4ccccc4)nc3c2=O)cc1 (centres unmarked) | -38.2 |
| CCCCn1c(C(C)NC(=O)CC)nc2ccccc21 (centres unmarked) | -21.9 |
| Cc1cccc(N2CCN(C3=NC(=O)C(Cc4ccccc4)S3)CC2)c1 (centres unmarked) | -30.7 |
| CCOC(=O)C1CCN(C(=O)Nc2ccc3c(c2)nc(C)n3C)CC1 | 0.694 |
| COc1cccc(C(=O)Nc2cnn(C(C)C)c2)c1 | 9.94 |
| COc1ccc(CCNC(=O)CCC(=O)Nc2nnc(C(C)C)s2)cc1OC | 10.4 |
| O=C(NCCCn1ccnc1)c1noc2c1CCc1ccccc1-2 | -45.9 |
| Cc1ccn(CCNC(=O)C2CCC(=O)N(Cc3ccc(Cl)cc3)C2)n1 (centres unmarked) | -3.57 |
| OCCCNc1ncnc2sc3c(c12)CCN(Cc1ccccc1)C3 | -37.9 |
| CN1CCN(C(=O)CCN2C(=O)c3ccccc3C2=O)CC1 | 14.7 |
| CC(C)(C)OC(=O)CNC(=O)c1nc[nH]c1C(=O)N1CCN(C(=O)OC(C)(C)C)CC1 | -15.8 |
| COc1cc(C)nc(N2CCC(C(=O)NC3CCCCC3)CC2)n1 | -3.08 |
| CCCCn1c(N)c(N(CC(C)C)C(=O)c2ccc(S(=O)(=O)N3CCCCCC3)cc2)c(=O)[nH]c1=O | 9.58 |
| CN1CCN(CCCNC(=O)c2ccc(NC(=O)C3=CSCCO3)cc2)CC1 | 11.5 |
| CCCCn1c(SCC(=O)N2CCC(C)CC2)nc2cc(S(N)(=O)=O)ccc21 | -30.2 |
| CCN1CCN(CC(=O)N2N=CCC2c2ccccc2)CC1 (centres unmarked) | 3.12 |
| O=C(c1ccc(Cl)cc1)c1cnc(Nc2ccccc2Cl)s1 | -1.11 |
| Cc1ccccc1NC(=O)CSc1nc2ccccc2c2nc(CCn3cncc3C)nn12 | -55.6 |
| CC(C(=O)Nc1ccccc1-c1ccccc1)N1CCOCC1 (centres unmarked) | -2 |
| C#CCOCCOCCOCCNc1nc(N2CCOCC2)nc(N2CCN(C(=O)[C@H](Cc3cc4ccccc4[nH]3)n3cc([C@@H](N)C(C)CC)nn3)CC2)n1.Cl (some centres unmarked) | 9.81 |

| Compound | hERG current change (%, negative = inhibition) at 10uM [%] |
| --- | --- |
| O=C(c1ccc(Cl)cc1)C1CCCN(C2CCSCC2)C1 (centres unmarked) | -78.9 |
| COc1ccc(CN(C)C(=O)CCN2C(=O)c3ccccc3C2=O)c(OC)c1OC | -2.22 |
| Cl.OC(CNC1CCCC1)COc1ccc(F)cc1 (centres unmarked) | 5.27 |
| CCCN(CCC)CCCNc1ccc(C(=O)Nc2cccc(OC)c2)cc1[N+](=O)[O-].Cl | -76.3 |
| C/C(=N/NC(=O)CNC(=O)c1ccco1)c1ccc(Cl)cc1 | -1.47 |
| Cc1ccn2cc(CCNS(=O)(=O)c3ccc4ccccc4c3)nc2c1 | -39.6 |
| COCCNC(=O)c1cccc(OC2CCN(Cc3ccc(OC(F)F)cc3)CC2)c1 | -73.5 |
| O=C(NC(=S)Nc1ccc(Br)cn1)c1cncc(Br)c1 | 11.3 |
| COc1ccc(C(=O)NCCc2nnc3ccc(SCC(=O)Nc4cc(C)on4)nn23)cc1 | 4.8 |
| Nc1ccc(C(=O)Nc2cccc(NC(=O)c3ccc(N)cc3)c2)cc1 | 17.7 |
| COc1ccc(C(=O)Nc2ccccc2C(=O)N2CCOCC2)cc1Br | -17.3 |
| O=C(COC(=O)c1cc(S(=O)(=O)N2CCCC2)ccc1O)Nc1ccc(S(=O)(=O)N2CCOCC2)cc1 | 23.6 |
| O=C(COc1coc(CN2CCN(c3ccccc3)CC2)cc1=O)NC1CCCCC1 | -46.1 |
| COc1cc(OC)cc(C(=O)N2CCCC(c3nc(-c4ccc(C)o4)no3)C2)c1 (centres unmarked) | -9.35 |
| O=C(O)C1=C[C@@H](c2ccc(C(F)(F)F)cc2)C[C@@H](OCc2ccc(CO)cc2)O1 | 16.7 |
| Cc1cc(Nc2cccc(Cl)c2)c2ccccc2n1 | -68.8 |
| O=C(c1ccc(N2CCOCC2)c([N+](=O)[O-])c1)N1CCN(Cc2ccccc2)CC1 | -66.9 |
| CCOc1ccc(NC(=O)CN(C)C(=O)c2cccnc2Sc2ccc(Cl)cc2)cc1OCC | -52.4 |
| CCn1cc(S(=O)(=O)NCc2ccccc2Br)cn1 | -1.6 |
| O=C(COC(=O)c1cccnc1Cl)Nc1cc(S(=O)(=O)N2CCCCC2)ccc1Cl | -18.9 |
| CC1CCCCN1CC(O)COCCC12CC3CC(CC(C3)C1)C2.Cl (centres unmarked) | -63.6 |
| CCOC(=O)CC1C(=O)NCCN1C(=O)c1ccc(Cl)cc1 (centres unmarked) | 12.9 |
| S=C1NC[C@H](Cc2cccc3ccccc23)N1CC1CCCCC1 | 10.3 |
